In PubChem BioAssay (NCI) one finds growth data, which are given here for 40 compounds.

The panel holds about 83,000 compounds, 20% with a hit somewhere; the sample as a whole holds those more often.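 Cells were grown in 96-well plates and exposed to the test compound at a single concentration for 48 hours; results are reported as percent growth, with values below 10 considered active.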 Activity calls are given as the source filed them.

In this assay the test system is SW-620 colon. The experiment in a line: NCI-60 one-dose screen, 48 h (100 = growth as untreated, 0 = no growth, -100 = all killed). The following applies: 10 µM unless noted. As to the method:
Growth inhibition of the SW-620 human tumor cell line is measured as a screen for anti-cancer activity. Cells are grown in 96 well plates and exposed to the test compound for 48 hours. Compounds are tested at a single concentration, which is 10^-5 M for most compounds. The reported endpoint is percent growth (GI% or GIPRCNT), where numbers from 0 - 100% represent growth inhibition, and numbers from -100% - 0 represent cell death. For example, a value of 40 represents 60% growth inhibition. A value of 0 means no net growth occurred over the course of the experiment. A value of -40 indicates 40% of cells at the beginning of the experiment died by the end of the experiment. A value of -100 means all cells are dead at the end of the experiment.
NCI-60 Human Tumor Cell Lines Screen was performed using the standard one-dose NCI protocol, which is described in more detail at https://dtp.cancer.gov/discovery_development/nci-60/default.htm.
Compounds with GIPRCNT values below 10 were considered active. Activity score was based on GIPRCNT using the following formula: […]
Score is 0 for GIPRCNT values of 100 or above, 50 for GIPRCNT values of 0, and 100 for GIPRCNT values of -100.
As to `C[C@]12CC[C@@H]3c4ccc(O)c(N)c4CC[C@H]3[C@@H]1CC[C@@H]2O`, the growth is 122% (inactive).

As for `COc1ccc(-c2c(C#N)cnc(N)c2-c2nc3cc(C)c(C)cc3[nH]2)cc1`, the growth was 38.4% (inactive).

Take `CS(=O)(=O)Nc1cccc(-c2ccc3ncnc(Nc4ccc(F)c(Cl)c4)c3c2)c1`: the growth was 7.1% (active).

Consider `Cc1cn(C2CC(F)C(CO)O2)c(=O)[nH]c1=O` (stereo not given), for which the growth was 115% (inactive).

Turning to `NN=C(c1ccc(Cl)cc1)c1ccc(Cl)cc1`, the growth was 101% (inactive).

Regarding `c1ccc(OCC[P+](c2ccccc2)(c2ccccc2)c2ccccc2)cc1`, the growth is 18.3% (inactive).

In the case of `Cc1ccc(Cn2cc(COc3ccc4c5ccnc(C)c5n(CCCc5ccccc5)c4c3)nn2)cc1`, the growth is 89.5% (inactive).

For `CCOC(=O)C(C)(CSSCC(C)(NC(=O)c1ccc2ccccc2c1)C(=O)OCC)NC(=O)c1ccc2ccccc2c1` (stereo not given), the growth was 96.5% (inactive).

As for `COc1ccc(/C=C2/C(=O)Nc3cc(Cl)c(-c4csc(N)n4)cc32)cc1`, the growth is 31.2% (inactive).

For the compound `C=CCn1c(SCC(=O)Nc2ccc(/C(C)=N\O)cc2)nnc1-c1cc(-c2ccc(OC)cc2)nc2ccccc12`, the growth was 39.4% (inactive).

As for `COC(=O)c1oc2c(C(=O)/C=C/c3ccc(OC)cc3)c(OCCN3CCOCC3)ccc2c1C`, the growth is -96.8% (active).

Regarding `O=C(Nc1ccc(-n2ccc3c(NC(=O)c4ccccc4)ncnc32)cc1)c1cccc(C(F)(F)F)c1`, the growth is 29.1% (inactive).

Take `CN(C)CCCOc1c(Br)cc(/C=C/C(=O)N(C)CCc2cc(Br)c(OCCCN(C)C)c(Br)c2)cc1Br`: the growth was 32% (inactive).

With `CN(C)CC/C=C1\c2ccccc2Sc2ccc(Cl)cc21`, the growth is 81.5% (inactive).

For `CNCCCOc1c(Br)cc(CCNC(=O)/C(Cc2cc(Br)c(OC)c(Br)c2)=N/O)cc1Br`, the growth is -47.1% (active).

`CCOC(=O)c1cnc2c(OC)ccc(OC)c2c1Cl`: the growth is 107% (inactive).

Regarding `C/C(=N\N=C1/SCC(=O)N1c1ccccc1)c1ccco1`, the growth is 109% (inactive).

In the case of `CC1(C)N=C(N)N=C(N)N1c1cccc(CCCCc2ccccc2)c1`, the growth was 25.3% (inactive).

For `O=C(NCCNc1nccc(-c2c(-c3cccc(O)c3)nc3sccn23)n1)c1ccccc1O`, the growth was 77.9% (inactive).

Regarding `O=c1nc(N2CCOCC2)oc2c(-c3cccc4ccccc34)cccc12`, the growth was 97.9% (inactive).

For the compound `O=C(/C=C/c1ccccc1)Oc1ccc(/C=C/c2cc(OC(=O)/C=C/c3ccccc3)cc(OC(=O)/C=C/c3ccccc3)c2)cc1`, the growth is 99.6% (inactive).

Regarding `Cc1ccc(N(CC2=NCCN2)c2cccc(O)c2)cc1`, the growth was 102% (inactive).

As for `COc1ccc2c(c1)nnc1c3cccnc3[nH]c21`, the growth was -12.5% (active).

Turning to `O=C1/C(=C/c2cccc3cnccc23)Cc2cc(F)ccc21`, the growth is 101% (inactive).

Consider `CC(C(C(=O)N1CCCCC1)N1CCCCC1)N1CCCCC1` (stereo not given), for which the growth is 108% (inactive).

In the case of `O=c1c(-c2ccc3c(c2)OCO3)coc2c(CO)c(O)ccc12`, the growth was 38.1% (inactive).

With `O=C1c2ccccc2OC=C(c2ccccc2)N1CCCCNc1ccc(F)cc1`, the growth is 103% (inactive).

In the case of `CCN(CC)CCNCC(O)Cc1ccc(OC)cc1` (stereo not given), the growth is 103% (inactive).

Turning to `COc1ccc(C2CC(c3cc(Cl)c(C)cc3OC)=NN2c2ccc(S(N)(=O)=O)cc2)cc1OC` (stereo not given), the growth was 93.6% (inactive).

On to `COC(=O)Nc1nc2ccc(Sc3ccccc3)cc2[nH]1`, for which the growth is 18.6% (inactive).

For `O=C(Nc1ccc(-n2ccc3c(NC(=O)c4ccccc4)nccc32)cc1)c1cccc(C(F)(F)F)c1`, the growth is 19.2% (inactive).

As to `COc1cc(NC(C)CCCN2C(=O)c3ccccc3C2=O)c2ncccc2c1OC` (stereo not given), the growth is 84.7% (inactive).

Regarding `CC(/C=C/C=C(\C)[C@H](O)[C@H](C)C(=O)O[C@H]1C[C@H](C)C=C2C=C[C@@]3(C)O[C@@H](O)CC(=O)[C@]3(C)[C@H]21)=C\C=C\C(=O)O`, the growth is 9.52% (active).

Take `CC(NCCC(c1ccccc1)c1ccccc1)c1ccccc1` (stereo not given): the growth is 36.7% (inactive).

Consider `O=C(Nc1ccc(-n2cc(-c3ccncc3)c(-c3ccc(O)c(Cl)c3)n2)cc1)Nc1ccc(Cl)c(C(F)(F)F)c1`, for which the growth was 19.6% (inactive).

Regarding `Cc1cc(NCCN(C(C)C)C(C)C)nc(/N=C(\N)Nc2ccc(Cl)c(C(F)(F)F)c2)n1`, the growth is -89.7% (active).

With `O=C(Nc1ccc(-n2cc(-c3ccncc3)c(-c3ccc(O)c(Cl)c3)n2)cc1)c1cc(C(F)(F)F)cc(C(F)(F)F)c1`, the growth was 76.2% (inactive).

For `O=C(NCCNc1nccc(-c2c(-c3cccc(O)c3)nc3sccn23)n1)c1ccc(N2CCOCC2)c(C(F)(F)F)c1`, the growth is 111% (inactive).

For `Nc1n[nH]c2cccc(C#Cc3cccc(NC(=O)c4cccc(C(F)(F)F)c4)c3)c12`, the growth was 46.1% (inactive).

For `NS(=O)(=O)c1ccc(Nc2nc(O)c(/C=C3\C=Nc4ccccc43)s2)cc1`, the growth is 99.6% (inactive).
